Results from PubChem BioAssay (NCATS).
Records with an inconclusive call do not appear. Active and inactive are the calls of the source. Calls follow the shape of the dose curve; as a rule, active = well fitted inhibition curve with a large enough effect; inconclusive = small, poorly fitted or top-dose-only effect; inactive = flat fitted curve, though single readings scatter.

Experiments:
Experiment in all cases: Cytotoxic Profiling of Annotated Libraries Using Quantitative High-Throughput Screening (AID 1296008); also: nearly all actives have a fitted effect of over 60% in size
Settings in all cases: Five cell lines viability, CellTiter-Glo ATP luminescence, 48-72 h; max response: active compounds read low
CRL-7250 = normal cell line; test system: CRL-7250
Procedure, shortened: (§1)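 Compounds were pin-transferred onto cells and incubated 48 or 72 hr at 37 degree Celsius, 95% humidity. CellTiter-Glo was added, plates sat 10 min at room temperature, then ATP-coupled luminescence was imaged as the viability read-out.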

HEK293 = test system: HEK293
Procedure, shortened: as §1

HaCat = test system: HaCat
Procedure, shortened: as §1

KB-3-1 = test system: KB-3-1
Procedure, shortened: as §1

NIH3T3 = test system: NIH3T3
Procedure, shortened: as §1

Measured: max response
% is scaled to controls: 0 for no effect and ±100 for the full control effect.

Cc1ccc2[nH]c(=O)c(C3=NN(C(=O)CCC(=O)O)C(c4ccc(Br)cc4)C3)c(-c3ccccc3)c2c1 (stereo not given)
inactive: CRL-7250 0.735% | HEK293 1.24% | HaCat -0.37% | KB-3-1 4.72% | NIH3T3

CC(=O)NC1C(OC2CCC3(C)C(CCC4(C)C3CC=C3C5CC(C)(C)CCC5(C(=O)O)C(O)CC34C)C2(C)C)OC(CO)C(O)C1O (stereo not given)
inactive: CRL-7250 -37.4% | HEK293 -25.2% | HaCat | KB-3-1 0.467% | NIH3T3

CC(C)CC(=O)NCCn1cc(C(=O)O)c(=O)cc1C(O)c1ccccc1 (stereo not given)
inactive: CRL-7250 | HEK293 -11.3% | HaCat | KB-3-1 | NIH3T3 3.17%

C/C=C/C=C/C=C/C(=O)O[C@@H]1[C@@H](OC)C2=C(C(=O)N(C(CCC(=O)O)C(=O)O)C2)[C@@]2(C)CCCC(C)(C)[C@H]12 (stereo not given in full)
inactive: CRL-7250 -4.83% | HEK293 | HaCat -8.01% | KB-3-1 0.124% | NIH3T3 -12.6%

COC(=O)C1=CO[C@@H](O[C@@H]2O[C@H](CO)[C@@H](O)[C@H](O)[C@H]2O)[C@@H]2[C@@H](C(=O)O)CC[C@H]12
inactive: CRL-7250 -20% | HEK293 -0.168% | HaCat | KB-3-1 3.46% | NIH3T3 0.607%

C[C@@]1(O)[C@H](O)[C@@H](CO)O[C@H]1n1cnc2c(=O)[nH]c(N)nc21
inactive: CRL-7250 0.111% | HEK293 0.681% | HaCat -4.96% | KB-3-1 | NIH3T3

CCCCCOC(=O)Nc1nc(=O)n(C2O[C@H](C)[C@@H](O)[C@H]2O)cc1F (stereo not given in full)
inactive: CRL-7250 | HEK293 -11.1% | HaCat -6.73% | KB-3-1 | NIH3T3
